Data published in paper PMC7862700, “An all-to-all approach to the identification of sequence-specific readers for epigenetic DNA modifications on cytosine”.

Columns and labels:
Experiment in all cases: DAPPL (digital affinity profiling via proximity ligation, sequencing); 10 mM Tris-HCl pH 7.5, 50 mM NaCl, 1 mM DTT, 4% glycerol, room temperature, 30 min; GST-TFs on glutathione beads, 16-mer random dsDNA library, 0.1% formaldehyde crosslink after washing; high values mean tight binding
[1] = target: T1, FLI1 (Homo sapiens, UniProt Q01543 1-452); conditions: protein: recombinant; tags: N-terminal GST; dsDNA, one strand shown
T1 sequence: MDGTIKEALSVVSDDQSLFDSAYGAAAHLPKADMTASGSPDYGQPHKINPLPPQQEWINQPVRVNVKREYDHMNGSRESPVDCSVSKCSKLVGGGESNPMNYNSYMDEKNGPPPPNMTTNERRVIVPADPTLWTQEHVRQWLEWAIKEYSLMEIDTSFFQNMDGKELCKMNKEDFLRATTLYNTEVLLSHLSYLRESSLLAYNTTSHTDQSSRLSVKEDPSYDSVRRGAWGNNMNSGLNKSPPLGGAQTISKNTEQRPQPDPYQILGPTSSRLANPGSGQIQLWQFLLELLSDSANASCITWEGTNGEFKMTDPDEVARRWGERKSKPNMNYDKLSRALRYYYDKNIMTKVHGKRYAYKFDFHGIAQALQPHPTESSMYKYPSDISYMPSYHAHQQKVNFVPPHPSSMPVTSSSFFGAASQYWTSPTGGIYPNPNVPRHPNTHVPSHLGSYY
In short: (§1)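 Binding signal is each hexamer's read frequency for a factor divided by its frequency in the tag-only sample. The factors were GST-fused human transcription factors from yeast, captured on glutathione beads, DNA-barcoded and pooled with that sample. Pools were incubated with 200 nmole of a random double-stranded 16-mer DNA library in Tris/NaCl/DTT/glycerol buffer at room temperature for 30 min, then washed, crosslinked with 0.1% formaldehyde, proximity-ligated with BsaI/T4 ligase (1 h, 37 °C), PCR-amplified and sequenced on an Illumina NextSeq500.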

[2] = target: T2, ELK1 (Homo sapiens, UniProt P19419 1-428); conditions: protein: recombinant; tags: N-terminal GST; dsDNA, one strand shown
T2 sequence: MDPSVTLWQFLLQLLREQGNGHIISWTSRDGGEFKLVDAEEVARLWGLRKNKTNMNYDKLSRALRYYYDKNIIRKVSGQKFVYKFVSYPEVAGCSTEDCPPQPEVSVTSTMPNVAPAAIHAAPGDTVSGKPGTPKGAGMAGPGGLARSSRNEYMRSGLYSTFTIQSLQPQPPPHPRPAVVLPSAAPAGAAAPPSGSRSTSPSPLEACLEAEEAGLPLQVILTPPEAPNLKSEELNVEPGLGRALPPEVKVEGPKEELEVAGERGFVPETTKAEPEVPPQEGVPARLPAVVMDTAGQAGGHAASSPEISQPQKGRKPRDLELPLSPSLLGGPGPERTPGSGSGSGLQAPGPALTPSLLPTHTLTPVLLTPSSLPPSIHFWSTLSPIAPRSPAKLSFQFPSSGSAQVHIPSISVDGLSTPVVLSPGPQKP
In short: as §1

[3] = target: T3, GABPA (Homo sapiens, UniProt Q06546 1-454); conditions: protein: recombinant; tags: N-terminal GST; dsDNA, one strand shown
T3 sequence: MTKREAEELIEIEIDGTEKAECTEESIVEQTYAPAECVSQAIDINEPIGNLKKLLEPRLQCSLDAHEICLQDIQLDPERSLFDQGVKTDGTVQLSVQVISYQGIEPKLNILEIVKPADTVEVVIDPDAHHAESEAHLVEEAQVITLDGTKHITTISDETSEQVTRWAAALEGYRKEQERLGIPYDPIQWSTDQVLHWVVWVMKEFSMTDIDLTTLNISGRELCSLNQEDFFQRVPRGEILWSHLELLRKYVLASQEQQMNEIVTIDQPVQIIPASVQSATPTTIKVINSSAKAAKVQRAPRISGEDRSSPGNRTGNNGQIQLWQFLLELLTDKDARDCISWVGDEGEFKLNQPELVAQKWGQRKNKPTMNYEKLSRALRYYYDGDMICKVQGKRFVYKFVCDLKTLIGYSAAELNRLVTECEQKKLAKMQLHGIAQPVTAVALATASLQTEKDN
In short: as §1

[4] = target: T4, ERG (Homo sapiens, UniProt P11308 1-479); conditions: protein: recombinant; tags: N-terminal GST; dsDNA, one strand shown
T4 sequence: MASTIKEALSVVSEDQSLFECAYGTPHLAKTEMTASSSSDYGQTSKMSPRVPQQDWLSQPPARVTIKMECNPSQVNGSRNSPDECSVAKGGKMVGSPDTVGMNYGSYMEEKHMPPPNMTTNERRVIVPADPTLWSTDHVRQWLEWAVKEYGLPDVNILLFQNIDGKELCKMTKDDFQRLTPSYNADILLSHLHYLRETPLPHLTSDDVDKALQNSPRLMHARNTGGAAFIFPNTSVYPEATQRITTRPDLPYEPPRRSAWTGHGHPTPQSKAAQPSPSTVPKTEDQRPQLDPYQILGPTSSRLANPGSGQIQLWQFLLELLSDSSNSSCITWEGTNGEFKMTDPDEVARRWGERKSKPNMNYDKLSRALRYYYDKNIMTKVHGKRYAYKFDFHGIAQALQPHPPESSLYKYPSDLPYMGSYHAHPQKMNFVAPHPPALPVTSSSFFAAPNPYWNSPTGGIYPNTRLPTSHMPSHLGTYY
In short: as §1

[5] = target: ELF1 (Homo sapiens, UniProt P32519 1-619); conditions: protein: recombinant; tags: N-terminal GST; dsDNA, one strand shown
In short: as §1

[6] = target: T5, EHF (Homo sapiens, UniProt Q9NZC4 1-300); conditions: protein: recombinant; tags: N-terminal GST; dsDNA, one strand shown
T5 sequence: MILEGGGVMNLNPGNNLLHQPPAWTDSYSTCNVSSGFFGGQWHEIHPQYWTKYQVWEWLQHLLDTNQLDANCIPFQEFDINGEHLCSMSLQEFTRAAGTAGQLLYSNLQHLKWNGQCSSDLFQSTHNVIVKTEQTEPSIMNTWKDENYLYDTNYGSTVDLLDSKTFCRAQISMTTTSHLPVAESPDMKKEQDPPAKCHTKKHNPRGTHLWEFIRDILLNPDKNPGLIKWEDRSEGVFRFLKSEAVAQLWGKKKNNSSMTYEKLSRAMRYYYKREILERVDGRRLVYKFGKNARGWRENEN
In short: as §1

[7] = target: SPI1 (Homo sapiens, UniProt P17947 1-270); conditions: protein: recombinant; tags: N-terminal GST; dsDNA, one strand shown
In short: as §1

[8] = target: SPIB (Homo sapiens, UniProt Q01892 1-262); conditions: protein: recombinant; tags: N-terminal GST; dsDNA, one strand shown
In short: as §1

[9] = target: T6, ELK3 (Homo sapiens, UniProt P41970 1-407); conditions: protein: recombinant; tags: N-terminal GST; dsDNA, one strand shown
T6 sequence: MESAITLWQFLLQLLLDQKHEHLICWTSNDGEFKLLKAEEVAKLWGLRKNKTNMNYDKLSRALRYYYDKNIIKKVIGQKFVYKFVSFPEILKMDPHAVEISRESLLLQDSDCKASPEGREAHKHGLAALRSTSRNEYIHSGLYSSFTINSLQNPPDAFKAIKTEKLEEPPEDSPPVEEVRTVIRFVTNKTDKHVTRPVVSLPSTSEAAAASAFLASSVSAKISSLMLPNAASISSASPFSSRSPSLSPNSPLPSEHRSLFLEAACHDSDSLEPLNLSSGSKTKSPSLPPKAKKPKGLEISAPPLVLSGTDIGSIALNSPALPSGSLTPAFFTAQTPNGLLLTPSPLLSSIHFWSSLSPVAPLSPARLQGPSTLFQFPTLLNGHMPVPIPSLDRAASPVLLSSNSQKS
In short: as §1

[10] = target: T7, FEV (Homo sapiens, UniProt Q99581 1-238); conditions: protein: recombinant; tags: N-terminal GST; dsDNA, one strand shown
T7 sequence: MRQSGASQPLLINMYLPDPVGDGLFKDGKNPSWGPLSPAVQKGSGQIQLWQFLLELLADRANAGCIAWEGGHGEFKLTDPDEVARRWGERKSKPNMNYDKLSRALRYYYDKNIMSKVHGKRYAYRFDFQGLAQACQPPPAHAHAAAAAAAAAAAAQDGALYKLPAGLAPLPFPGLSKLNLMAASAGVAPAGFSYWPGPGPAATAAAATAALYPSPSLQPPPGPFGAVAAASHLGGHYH
In short: as §1

[11] = target: ETV5 (Homo sapiens, UniProt P41161 1-510); conditions: protein: recombinant; tags: N-terminal GST; dsDNA, one strand shown
In short: as §1

[12] = target: HSF1 (Homo sapiens, UniProt Q00613 1-529); conditions: protein: recombinant; tags: N-terminal GST; chain copies: 3; dsDNA, one strand shown
In short: as §1

[13] = target: T8, SPIC (Homo sapiens, UniProt Q8N5J4 1-248); conditions: protein: recombinant; tags: N-terminal GST; dsDNA, one strand shown
T8 sequence: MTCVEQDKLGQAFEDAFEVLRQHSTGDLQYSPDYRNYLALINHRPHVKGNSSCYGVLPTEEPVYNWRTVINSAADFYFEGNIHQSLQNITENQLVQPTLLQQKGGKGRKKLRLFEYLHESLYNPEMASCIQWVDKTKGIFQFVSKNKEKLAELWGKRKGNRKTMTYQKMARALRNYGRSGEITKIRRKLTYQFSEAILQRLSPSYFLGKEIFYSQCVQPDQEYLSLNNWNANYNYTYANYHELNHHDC
In short: as §1

[14] = target: ELF4 (Homo sapiens, UniProt Q99607 1-663); conditions: protein: recombinant; tags: N-terminal GST; dsDNA, one strand shown
In short: as §1

[15] = target: T9, ELK4 (Homo sapiens, UniProt P28324-2 1-405); conditions: protein: recombinant; tags: N-terminal GST; dsDNA, one strand shown
T9 sequence: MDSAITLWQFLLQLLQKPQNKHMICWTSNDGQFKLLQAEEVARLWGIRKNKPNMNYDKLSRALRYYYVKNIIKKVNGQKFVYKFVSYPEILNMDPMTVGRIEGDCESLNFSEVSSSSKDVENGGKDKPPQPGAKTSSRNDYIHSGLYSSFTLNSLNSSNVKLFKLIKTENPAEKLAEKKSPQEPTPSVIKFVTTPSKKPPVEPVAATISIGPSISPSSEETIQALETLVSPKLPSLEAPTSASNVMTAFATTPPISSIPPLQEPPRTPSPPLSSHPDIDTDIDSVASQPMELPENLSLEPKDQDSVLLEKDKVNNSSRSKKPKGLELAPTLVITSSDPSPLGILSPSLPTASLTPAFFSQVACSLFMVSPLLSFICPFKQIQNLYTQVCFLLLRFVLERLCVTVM
In short: as §1

[16] = target: T10, ETV2 (Homo sapiens, UniProt O00321 1-342); conditions: protein: recombinant; tags: N-terminal GST; dsDNA, one strand shown
T10 sequence: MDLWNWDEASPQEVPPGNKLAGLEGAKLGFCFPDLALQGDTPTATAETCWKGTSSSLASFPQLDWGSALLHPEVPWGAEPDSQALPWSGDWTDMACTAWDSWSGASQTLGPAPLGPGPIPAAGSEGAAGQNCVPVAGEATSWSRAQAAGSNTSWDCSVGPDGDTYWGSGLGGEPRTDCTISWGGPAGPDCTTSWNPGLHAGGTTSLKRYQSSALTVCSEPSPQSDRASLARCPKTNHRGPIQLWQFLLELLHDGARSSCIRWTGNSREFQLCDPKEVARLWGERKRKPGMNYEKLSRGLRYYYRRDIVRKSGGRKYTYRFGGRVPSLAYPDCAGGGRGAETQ
In short: as §1

[17] = target: T11, ELF3 (Homo sapiens, UniProt P78545 1-371); conditions: protein: recombinant; tags: N-terminal GST; dsDNA, one strand shown
T11 sequence: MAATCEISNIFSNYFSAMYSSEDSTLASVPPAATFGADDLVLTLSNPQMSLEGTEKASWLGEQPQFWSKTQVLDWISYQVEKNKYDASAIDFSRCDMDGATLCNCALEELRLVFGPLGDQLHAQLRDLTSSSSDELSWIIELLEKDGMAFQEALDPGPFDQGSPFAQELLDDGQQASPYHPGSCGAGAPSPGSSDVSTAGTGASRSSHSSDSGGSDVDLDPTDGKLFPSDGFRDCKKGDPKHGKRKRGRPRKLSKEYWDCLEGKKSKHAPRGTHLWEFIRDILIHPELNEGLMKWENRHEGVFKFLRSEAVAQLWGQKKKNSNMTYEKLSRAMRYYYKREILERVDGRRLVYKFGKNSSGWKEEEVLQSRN
In short: as §1

[18] = target: CRX (Homo sapiens, UniProt O43186 1-299); conditions: protein: recombinant; tags: N-terminal GST; dsDNA, one strand shown
In short: as §1

[19] = target: ETV1 (Homo sapiens, UniProt P50549 1-477); conditions: protein: recombinant; tags: N-terminal GST; dsDNA, one strand shown
In short: as §1

SPIB, sequence (Q01892 whole entry): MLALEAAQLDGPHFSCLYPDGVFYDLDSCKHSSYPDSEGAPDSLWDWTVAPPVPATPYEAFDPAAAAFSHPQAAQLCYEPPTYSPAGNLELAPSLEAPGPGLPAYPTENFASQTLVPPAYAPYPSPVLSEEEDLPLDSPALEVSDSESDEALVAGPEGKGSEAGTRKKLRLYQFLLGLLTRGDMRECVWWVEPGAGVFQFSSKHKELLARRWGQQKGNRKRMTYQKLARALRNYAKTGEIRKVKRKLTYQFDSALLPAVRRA
CRX, sequence (O43186 whole entry): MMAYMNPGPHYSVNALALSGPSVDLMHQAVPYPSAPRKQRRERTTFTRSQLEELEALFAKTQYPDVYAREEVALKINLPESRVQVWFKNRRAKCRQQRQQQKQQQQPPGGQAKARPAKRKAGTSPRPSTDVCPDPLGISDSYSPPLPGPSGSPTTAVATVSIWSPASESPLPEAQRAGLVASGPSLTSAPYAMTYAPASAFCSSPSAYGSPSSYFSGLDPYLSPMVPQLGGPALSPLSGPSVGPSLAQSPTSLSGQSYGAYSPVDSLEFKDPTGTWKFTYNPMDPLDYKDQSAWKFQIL
ETV5, sequence (P41161 whole entry): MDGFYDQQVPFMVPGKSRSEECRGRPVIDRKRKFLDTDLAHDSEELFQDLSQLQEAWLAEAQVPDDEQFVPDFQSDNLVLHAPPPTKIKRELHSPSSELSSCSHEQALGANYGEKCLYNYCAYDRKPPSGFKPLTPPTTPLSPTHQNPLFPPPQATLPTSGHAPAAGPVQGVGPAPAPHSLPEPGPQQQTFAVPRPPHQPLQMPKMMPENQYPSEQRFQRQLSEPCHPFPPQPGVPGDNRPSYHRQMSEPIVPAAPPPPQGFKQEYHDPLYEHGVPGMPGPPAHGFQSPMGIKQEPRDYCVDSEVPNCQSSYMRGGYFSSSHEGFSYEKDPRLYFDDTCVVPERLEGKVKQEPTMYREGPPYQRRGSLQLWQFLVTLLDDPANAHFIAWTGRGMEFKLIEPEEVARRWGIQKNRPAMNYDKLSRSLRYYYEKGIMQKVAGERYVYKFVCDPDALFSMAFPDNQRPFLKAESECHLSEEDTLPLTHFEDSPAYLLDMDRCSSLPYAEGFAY
ELF1, sequence (P32519 whole entry): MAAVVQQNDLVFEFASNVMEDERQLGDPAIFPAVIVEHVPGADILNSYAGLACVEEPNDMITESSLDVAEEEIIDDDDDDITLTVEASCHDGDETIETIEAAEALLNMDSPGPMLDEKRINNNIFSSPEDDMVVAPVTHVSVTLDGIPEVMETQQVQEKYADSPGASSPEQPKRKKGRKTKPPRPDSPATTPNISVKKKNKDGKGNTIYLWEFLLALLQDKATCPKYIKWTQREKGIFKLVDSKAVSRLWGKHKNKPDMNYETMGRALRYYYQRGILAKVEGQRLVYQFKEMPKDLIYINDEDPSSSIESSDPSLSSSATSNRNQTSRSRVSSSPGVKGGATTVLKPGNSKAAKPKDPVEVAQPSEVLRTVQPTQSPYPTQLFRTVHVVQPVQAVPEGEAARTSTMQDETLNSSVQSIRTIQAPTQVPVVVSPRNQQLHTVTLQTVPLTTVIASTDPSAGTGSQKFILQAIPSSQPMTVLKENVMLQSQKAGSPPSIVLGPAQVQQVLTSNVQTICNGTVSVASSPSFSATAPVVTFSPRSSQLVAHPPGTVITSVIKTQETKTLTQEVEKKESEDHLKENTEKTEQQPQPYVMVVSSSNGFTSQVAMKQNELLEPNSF
HSF1, sequence (Q00613 whole entry): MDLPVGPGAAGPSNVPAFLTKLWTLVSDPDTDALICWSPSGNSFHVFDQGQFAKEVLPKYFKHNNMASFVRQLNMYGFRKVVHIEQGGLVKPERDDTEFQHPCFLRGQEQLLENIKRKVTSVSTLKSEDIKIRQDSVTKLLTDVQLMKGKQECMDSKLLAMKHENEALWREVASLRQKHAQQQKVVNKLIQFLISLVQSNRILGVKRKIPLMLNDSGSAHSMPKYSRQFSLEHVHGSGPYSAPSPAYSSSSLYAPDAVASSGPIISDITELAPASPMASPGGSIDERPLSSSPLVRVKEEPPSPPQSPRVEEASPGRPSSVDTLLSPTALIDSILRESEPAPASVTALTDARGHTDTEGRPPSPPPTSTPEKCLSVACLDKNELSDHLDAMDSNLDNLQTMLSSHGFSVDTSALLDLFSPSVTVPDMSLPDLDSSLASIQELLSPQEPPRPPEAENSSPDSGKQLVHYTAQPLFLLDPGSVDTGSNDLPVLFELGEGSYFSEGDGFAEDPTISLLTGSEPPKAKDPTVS
ELF4, sequence (Q99607 whole entry): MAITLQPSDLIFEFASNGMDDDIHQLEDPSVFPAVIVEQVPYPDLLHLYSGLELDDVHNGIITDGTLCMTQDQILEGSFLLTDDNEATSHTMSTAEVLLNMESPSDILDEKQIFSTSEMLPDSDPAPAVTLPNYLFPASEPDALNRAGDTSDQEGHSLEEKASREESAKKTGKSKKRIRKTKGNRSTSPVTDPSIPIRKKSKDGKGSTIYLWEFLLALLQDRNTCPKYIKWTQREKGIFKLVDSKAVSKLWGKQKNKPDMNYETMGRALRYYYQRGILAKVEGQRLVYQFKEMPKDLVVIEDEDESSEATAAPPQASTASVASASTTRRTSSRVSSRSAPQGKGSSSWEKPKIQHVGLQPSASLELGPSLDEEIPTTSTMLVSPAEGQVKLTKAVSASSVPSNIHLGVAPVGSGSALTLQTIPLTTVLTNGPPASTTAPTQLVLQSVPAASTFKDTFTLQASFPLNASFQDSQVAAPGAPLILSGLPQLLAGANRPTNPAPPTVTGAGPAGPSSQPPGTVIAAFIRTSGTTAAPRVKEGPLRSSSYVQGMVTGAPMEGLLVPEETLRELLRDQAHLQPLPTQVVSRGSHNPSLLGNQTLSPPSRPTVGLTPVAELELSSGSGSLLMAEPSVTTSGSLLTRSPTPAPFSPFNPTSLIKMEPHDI
ETV1, sequence (P50549 whole entry): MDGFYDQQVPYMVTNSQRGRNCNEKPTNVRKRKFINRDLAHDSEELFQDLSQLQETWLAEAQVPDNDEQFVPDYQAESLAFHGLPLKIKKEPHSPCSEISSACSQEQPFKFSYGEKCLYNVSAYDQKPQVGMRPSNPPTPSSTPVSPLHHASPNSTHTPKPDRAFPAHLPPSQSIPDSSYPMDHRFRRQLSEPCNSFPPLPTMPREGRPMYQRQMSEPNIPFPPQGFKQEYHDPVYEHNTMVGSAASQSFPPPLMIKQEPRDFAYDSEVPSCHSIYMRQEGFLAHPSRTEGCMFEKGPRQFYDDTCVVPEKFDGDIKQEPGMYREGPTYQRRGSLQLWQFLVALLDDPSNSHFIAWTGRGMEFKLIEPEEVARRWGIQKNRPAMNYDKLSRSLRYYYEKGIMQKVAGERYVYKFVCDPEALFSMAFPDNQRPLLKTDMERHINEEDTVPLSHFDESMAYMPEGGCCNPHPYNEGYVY

## TCCCGT
[1]
  binding signal: 1.24 fold enrichment (6-mer frequency, TF over GST control)
[2]
  binding signal: 1.23 fold enrichment (6-mer frequency, TF over GST control)
[3]
  binding signal: 1.26 fold enrichment (6-mer frequency, TF over GST control)
[4]
  binding signal: 1.37 fold enrichment (6-mer frequency, TF over GST control)
[5]
  binding signal: 1.26 fold enrichment (6-mer frequency, TF over GST control)
[6]
  binding signal: 1.35 fold enrichment (6-mer frequency, TF over GST control)
[7]
  binding signal: 1.43 fold enrichment (6-mer frequency, TF over GST control)
[8]
  binding signal: 1.3 fold enrichment (6-mer frequency, TF over GST control)
[9]
  binding signal: 1.3 fold enrichment (6-mer frequency, TF over GST control)
[10]
  binding signal: 1.3 fold enrichment (6-mer frequency, TF over GST control)
[11]
  binding signal: 1.38 fold enrichment (6-mer frequency, TF over GST control)
[12]
  binding signal: 1.35 fold enrichment (6-mer frequency, TF over GST control)
[13]
  binding signal: 1.28 fold enrichment (6-mer frequency, TF over GST control)
[14]
  binding signal: 1.23 fold enrichment (6-mer frequency, TF over GST control)
[15]
  binding signal: 1.41 fold enrichment (6-mer frequency, TF over GST control)
[16]
  binding signal: 1.29 fold enrichment (6-mer frequency, TF over GST control)
[17]
  binding signal: 1.37 fold enrichment (6-mer frequency, TF over GST control)
[18]
  binding signal: 1.18 fold enrichment (6-mer frequency, TF over GST control)
[19]
  binding signal: 1.3 fold enrichment (6-mer frequency, TF over GST control)
